Test results from PubChem BioAssay (NCI).
“And” between values parts separate entries of the source, which are not always exact repeats. Equal entries are not always repeated. This is part of a sample that, as a whole, favours compounds with a hit. Of some 83,000 tested, about 20% had one in any assay.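 Each cell line was grown in a 96-well plate and treated with one concentration of compound for 48 hours. Values below 10 were considered active.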

Assays:
Test in all cases: NCI-60 one-dose screen, 48 h (100 = growth as untreated, 0 = no growth, -100 = all killed)
Settings in all cases: 10 µM unless noted
NCI-H23 lung = tested on: NCI-H23 lung
NCI-H226 lung = tested on: NCI-H226 lung
NCI-H322M lung = tested on: NCI-H322M lung
HOP-62 NSCLC = tested on: HOP-62 NSCLC
NCI-H460 lung = tested on: NCI-H460 lung
HOP-92 NSCLC = tested on: HOP-92 NSCLC
NCI-H522 lung = tested on: NCI-H522 lung
A549/ATCC NSCLC = tested on: A549/ATCC NSCLC
786-0 renal = tested on: 786-0 renal
COLO 205 colon = tested on: COLO 205 colon
DU-145 prostate = tested on: DU-145 prostate
K-562 leukemia = tested on: K-562 leukemia
MALME-3M melanoma = tested on: MALME-3M melanoma
MDA-MB-231 breast = tested on: MDA-MB-231 breast
RXF 393 renal = tested on: RXF 393 renal
SF-268 CNS = tested on: SF-268 CNS
SF-295 CNS = tested on: SF-295 CNS
SF-539 CNS = tested on: SF-539 CNS
UACC-257 melanoma = tested on: UACC-257 melanoma
M14 melanoma = tested on: M14 melanoma

Measured: growth

NNc1ncnc2cccc(Cl)c12
inactive: NCI-H23 lung 99.9% | NCI-H226 lung 93.1% | NCI-H322M lung 101% | HOP-62 NSCLC 95.3% | NCI-H460 lung 113% | HOP-92 NSCLC 79.7% | NCI-H522 lung 84.8% | A549/ATCC NSCLC 81.1% | 786-0 renal 105% | COLO 205 colon 104% | DU-145 prostate 112% | K-562 leukemia 99.4% | MALME-3M melanoma 99% | MDA-MB-231 breast 105% | RXF 393 renal 103% | SF-268 CNS 107% | SF-295 CNS 98.7% | SF-539 CNS 97.2% | UACC-257 melanoma 88.2% | M14 melanoma 104%

COc1ccc2oc3c(ccc[n+]3C)c(=O)c2c1
inactive: NCI-H23 lung 105% | NCI-H226 lung 98.3% | NCI-H322M lung 105% | HOP-62 NSCLC 80.5% | NCI-H460 lung 108% | HOP-92 NSCLC 94.7% | NCI-H522 lung 82.7% | A549/ATCC NSCLC 84% | 786-0 renal 105% | COLO 205 colon 98.6% | DU-145 prostate 113% | K-562 leukemia 99% | MALME-3M melanoma 102% | MDA-MB-231 breast 110% | RXF 393 renal 108% | SF-268 CNS 101% | SF-295 CNS 99.5% | SF-539 CNS 98.2% | UACC-257 melanoma 87.3% | M14 melanoma 102%

NCCSSC/C=C\CSSCCN
inactive: NCI-H23 lung 102% | NCI-H226 lung 90.1% | NCI-H322M lung 100% | HOP-62 NSCLC 98.4% | NCI-H460 lung 97.5% | HOP-92 NSCLC 84.6% | NCI-H522 lung 88.1% | A549/ATCC NSCLC 90.1% | 786-0 renal 99% | COLO 205 colon 113% | DU-145 prostate 104% | K-562 leukemia 95.7% | MALME-3M melanoma 103% | MDA-MB-231 breast 100% | RXF 393 renal 102% | SF-268 CNS 99.5% | SF-295 CNS 104% | SF-539 CNS 109% | UACC-257 melanoma 91.3% | M14 melanoma 96.9%

Cc1ccc(C(=O)c2ccc(C)cc2)cc1
inactive: NCI-H23 lung 95.9% and 98.3% | NCI-H226 lung 92.4% and 94.6% | NCI-H322M lung 97.2% and 94.3% | HOP-62 NSCLC 92.5% and 98.4% | NCI-H460 lung 101% and 105% | HOP-92 NSCLC 59.2% and 73.7% | NCI-H522 lung 89.3% and 93.6% | A549/ATCC NSCLC 87.9% and 101% | 786-0 renal 90.7% and 99.6% | COLO 205 colon 99.7% | DU-145 prostate 102% and 103% | K-562 leukemia 103% and 110% | MALME-3M melanoma 108% and 93.2% | MDA-MB-231 breast 103% and 106% | RXF 393 renal 88% and 95.8% | SF-268 CNS 94.8% and 98% | SF-295 CNS 94.4% and 103% | SF-539 CNS 85.3% and 97.6% | UACC-257 melanoma 92.6% and 114% | M14 melanoma 101%

CCOc1ccc(/C=C\C(=O)O)cc1
inactive: NCI-H23 lung 109% | NCI-H226 lung 114% | NCI-H322M lung 107% | HOP-62 NSCLC 135% | NCI-H460 lung 109% | HOP-92 NSCLC 86.9% | NCI-H522 lung 115% | A549/ATCC NSCLC 104% | 786-0 renal 104% | COLO 205 colon 129% | DU-145 prostate 111% | K-562 leukemia 103% | MALME-3M melanoma 105% | MDA-MB-231 breast 108% | RXF 393 renal 138% | SF-268 CNS 115% | SF-295 CNS 103% | SF-539 CNS 110% | UACC-257 melanoma 109% | M14 melanoma 110%

O=C1Cc2ccccc2C(=O)N1
inactive: NCI-H23 lung 103% | NCI-H226 lung 101% | NCI-H322M lung 96.3% | HOP-62 NSCLC 84.6% | NCI-H460 lung 110% | HOP-92 NSCLC 49.9% | NCI-H522 lung 77.2% | A549/ATCC NSCLC 86.1% | 786-0 renal 82.1% | COLO 205 colon 99.2% | DU-145 prostate 112% | K-562 leukemia 46.9% | MALME-3M melanoma 104% | MDA-MB-231 breast 44.1% | RXF 393 renal 99.1% | SF-268 CNS 97% | SF-295 CNS 102% | SF-539 CNS 103% | UACC-257 melanoma 89.4% | M14 melanoma 95.3%
